Results on nine compounds are retold here after PubChem BioAssay (NCI).

Each structure is given as a SMILES string. This is part of a sample that, as a whole, favours compounds with a hit. Of some 83,000 tested, about 20% had one in any assay.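 In brief: 96-well plates, 48 h treatment, single concentration, percent growth endpoint.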 Unmarked numbers belong to inactive results. Activity calls are given as the source filed them. Rule for the calls: active = growth percent below 10; inactive = the rest.

Among the test systems are DU-145 prostate; K-562 leukemia; MALME-3M melanoma; MDA-MB-231 breast; RXF 393 renal; SF-268 CNS; SF-295 CNS; SF-539 CNS; UACC-257 melanoma; M14 melanoma; HCT-15 colon; SNB-75 CNS; SNB-19 CNS; U251 CNS; PC-3 prostate; SK-MEL-5 melanoma; UACC-62 melanoma; LOX IMVI melanoma; SK-MEL-28 melanoma; HT29 colon.
Assay in all cases: NCI-60 one-dose screen, 48 h (100 = growth as untreated, 0 = no growth, -100 = all killed)
Conditions in all cases: 10 µM unless noted

With `CCCCCOC(=O)c1cccc(NC(=O)CN(CC)CC)c1`, the growth in the test on DU-145 prostate was 104%; with K-562 leukemia, 103%; in the test on MALME-3M melanoma, 94.8%; with MDA-MB-231 breast, 117%; with RXF 393 renal, 106%; in the test on SF-268 CNS, 104%. Moreover, the growth with SF-295 CNS was 96.1%; in the test on SF-539 CNS it was 98.6%; with UACC-257 melanoma, 105%; in the test on M14 melanoma, 86.9%; in the test with HCT-15 colon, 107%; with SNB-75 CNS, 103%. In addition, the growth with SNB-19 CNS is 106%; in the test with U251 CNS, 103%; in the test on PC-3 prostate, 77.1%; in the test on SK-MEL-5 melanoma, 105%; with UACC-62 melanoma it was 103%; in the test on LOX IMVI melanoma it was 101%. Besides, the growth in the test with SK-MEL-28 melanoma is 108%.

Turning to `C=C1C(=O)O[C@H]2[C@H]1CC/C(Cn1cc(CNCCc3c[nH]c4ccccc34)nn1)=C\CC[C@@]1(C)O[C@@H]21`, the growth in the test with DU-145 prostate is 104%; in the test with K-562 leukemia it was 32%; in the test on MALME-3M melanoma, 76%; with MDA-MB-231 breast it was 92.4%; in the test with RXF 393 renal it was 85.4%; in the test with SF-268 CNS, 95.8%. Besides, the growth in the test with SF-295 CNS was 102%; in the test with SF-539 CNS, 81.1%; in the test with UACC-257 melanoma, 77.4%; in the test on M14 melanoma it was 84.3%; in the test with HCT-15 colon, 102%; in the test with HT29 colon it was 61.2%. Besides, the growth in the test on SNB-75 CNS is 79.8%; in the test on SNB-19 CNS it was 98.3%; in the test with U251 CNS, 92.8%; in the test on PC-3 prostate it was 94.1%; in the test with SK-MEL-5 melanoma, 96.5%; with LOX IMVI melanoma it was 94%. In addition, the growth in the test on SK-MEL-28 melanoma was 89%.

Turning to `CC(C)(O)c1cccc(F)c1`, the growth in the test on DU-145 prostate is 107%; in the test with K-562 leukemia, 105%; in the test on MALME-3M melanoma it was 101%; in the test on MDA-MB-231 breast, 89.5%; in the test on RXF 393 renal, 107%; in the test on SF-268 CNS it was 106%. Besides, the growth is 106% with SF-295 CNS; 88% with SF-539 CNS; 108% in the test with UACC-257 melanoma; 95.6% in the test on M14 melanoma; 99.2% in the test on HCT-15 colon; 92.3% in the test with SNB-75 CNS. Further, the growth in the test on SNB-19 CNS was 97.6%; in the test with U251 CNS it was 106%; with PC-3 prostate it was 99.9%; in the test with SK-MEL-5 melanoma, 103%; in the test on UACC-62 melanoma it was 88.7%; in the test on LOX IMVI melanoma, 97.7%. Also, the growth in the test on SK-MEL-28 melanoma is 101%.

Regarding `C=C1c2c(C)nn(-c3ccc(O)cc3)c2N(C)C23C[C@@H]1C1(C)c4c(C)nn(-c5ccc(O)cc5)c4N(C)C(C)(C[C@H]12)C3` (some centres undefined), the growth is 45% in the test with DU-145 prostate; 18.1% in the test with K-562 leukemia; 58.7% in the test with MALME-3M melanoma; 14.8% in the test with MDA-MB-231 breast; 19.9% with RXF 393 renal; 48% in the test with SF-268 CNS. Besides, the growth in the test with SF-295 CNS is 26.9%; in the test with SF-539 CNS it was 23.7%; with UACC-257 melanoma, 29.1%; in the test on M14 melanoma, 15.5%; with HCT-15 colon, 11.1%; with HT29 colon, 17.5%. Also, the growth in the test with SNB-75 CNS was 64.2%; with SNB-19 CNS, 48.7%; in the test with U251 CNS, 33%; with PC-3 prostate, 12.8%; in the test with SK-MEL-5 melanoma, 11.4%; in the test with SK-MEL-28 melanoma it was 42.6%.

Turning to `CC(C)(C)N1CC(OC(N)=O)C1`, the growth is 109% in the test on DU-145 prostate; 130% in the test on K-562 leukemia; 106% with MALME-3M melanoma; 97.7% with MDA-MB-231 breast; 29.1% in the test on RXF 393 renal; 109% with SF-268 CNS. The growth is 113% in the test on SF-295 CNS; 98% in the test on SF-539 CNS; 4.43% (active) in the test with UACC-257 melanoma; 97.6% in the test on M14 melanoma; 113% in the test on HCT-15 colon; 101% in the test on HT29 colon. Moreover, the growth was 81.6% in the test on SNB-75 CNS; 106% in the test with SNB-19 CNS; 101% in the test on U251 CNS; 102% with SK-MEL-5 melanoma; 103% with UACC-62 melanoma; 96.3% in the test on LOX IMVI melanoma. Besides, in the test on SK-MEL-28 melanoma, the growth is 109%.

Regarding `CC(C)c1ccc(C(=O)OC(=O)c2ccc(C(C)C)cc2)cc1`, the growth is 119% in the test with DU-145 prostate; 74.7% in the test with K-562 leukemia; 86.3% in the test with MALME-3M melanoma; 116% in the test on MDA-MB-231 breast; 98.5% in the test on RXF 393 renal; 103% in the test with SF-268 CNS. Besides, the growth was 98.9% in the test with SF-295 CNS; 108% with SF-539 CNS; 105% in the test on UACC-257 melanoma; 94.5% in the test on M14 melanoma; 95.1% with HCT-15 colon; 112% with HT29 colon. Also, the growth with SNB-75 CNS was 88.6%; with SNB-19 CNS, 107%; in the test on U251 CNS, 91.2%; in the test with PC-3 prostate it was 86.8%; in the test on SK-MEL-5 melanoma, 116%; in the test on SK-MEL-28 melanoma, 115%.

`CC(C)(C)OC(=O)N1Cc2cc3ccccc3nc2C1CO` (centres undefined): the growth was 98.6% with DU-145 prostate; 133% with K-562 leukemia; 120% in the test with MALME-3M melanoma; 96.6% in the test with MDA-MB-231 breast; 66.5% with RXF 393 renal; 102% with SF-268 CNS. The growth was 92.8% in the test with SF-295 CNS; 95.7% with SF-539 CNS; 19.1% with UACC-257 melanoma; 98.7% in the test on M14 melanoma; 118% with HCT-15 colon; 101% in the test with HT29 colon. Besides, the growth in the test on SNB-75 CNS is 76.8%; in the test with SNB-19 CNS, 111%; with U251 CNS, 103%; in the test with SK-MEL-5 melanoma, 96.9%; in the test on UACC-62 melanoma, 100%; in the test with LOX IMVI melanoma, 101%. Besides, the growth in the test with SK-MEL-28 melanoma was 101%.

Take `C=CCOc1cccc(/C=C2\SC(=Nc3ccc(O)cc3)NC2=O)c1`: the growth in the test on DU-145 prostate was 5.29% (active); with K-562 leukemia, 5.21% (active); with MALME-3M melanoma, 58.3%; in the test on MDA-MB-231 breast, -12.1% (active); in the test on RXF 393 renal it was -12.8% (active); in the test with SF-268 CNS, 19.3%. Also, the growth in the test on SF-295 CNS is 7.15% (active); with SF-539 CNS, -38.1% (active); in the test with UACC-257 melanoma, 68.4%; with M14 melanoma, 9.92% (active); in the test on HCT-15 colon, 10.1%; with HT29 colon it was 11.7%. Besides, the growth was -18.6% (active) in the test with SNB-75 CNS; 30.9% with SNB-19 CNS; 13.1% in the test with U251 CNS; 13.9% in the test on PC-3 prostate; -39% (active) with SK-MEL-5 melanoma; 8.94% (active) in the test with LOX IMVI melanoma. In addition, the growth in the test on SK-MEL-28 melanoma is 69.7%.

`CCN(CC)CC(=O)Nc1cccc(C(=O)OC(C)C)c1`: the growth in the test with DU-145 prostate was 109%; in the test with K-562 leukemia it was 102%; with MALME-3M melanoma it was 99.5%; with MDA-MB-231 breast, 112%; in the test with RXF 393 renal, 112%; in the test on SF-268 CNS, 105%. Also, the growth with SF-295 CNS was 95%; with SF-539 CNS, 100%; in the test with UACC-257 melanoma it was 106%; in the test on M14 melanoma, 79.6%; in the test with HCT-15 colon it was 93.9%; in the test with HT29 colon, 81.5%. For the same compound, the growth with SNB-75 CNS was 107%; in the test with SNB-19 CNS, 106%; in the test with U251 CNS, 100%; in the test with PC-3 prostate, 80.8%; in the test with SK-MEL-5 melanoma, 107%; in the test with LOX IMVI melanoma it was 96.2%. Further, in the test with SK-MEL-28 melanoma, the growth was 102%.
